Several values for one entry are separate records, joined by “and”; a condition that tells them apart may be missing. Identical values can stand only once. Results filed as inconclusive are left out. Where a call stands in place of a potency, no number is given. Activity calls are given as the source filed them. Calls come from the whole dose curve; as a rule, active = well fitted cell-killing curve with a large enough effect; inconclusive = small, poorly fitted or top-dose-only effect; inactive = no such curve, though single readings can be large or run the other way.
Potency is the fitted concentration of half-maximal effect.

The nature of the experiment: qHTS of pediatric cancer cell lines to identify multiple opportunities for drug repurposing: Primary screen for A673 cells (AID 1347092). Note: nearly all actives have a fitted effect of over 45% in size. As to conditions: A673 Ewing sarcoma viability, CellTiter-Glo ATP luminescence, 48 h; series mostly up to 46 µM. The source says:
Drug repurposing or repositioning has been offered as a strategy for drug development in oncology programs. This approach has special potential for childhood cancers and other rare or orphan diseases, where the expected return on new drug development has been a disincentive to pharmaceuticals. […] In this project we exploit the poly-pharmacology of drugs to discover new indications via phenotypic screening of a panel of 19 well-characterized cell lines derived from solid tumors seen in children and adolescents. The goal is to identify approved drugs with previously unrecognized anticancer properties that has the potential to reveal new mechanisms and biological processes involved in carcinogenesis or drug resistance. We employed a titration-based paradigm (quantitative high-throughput screening or qHTS), where all compounds were tested at multiple concentrations for their effect on cell viability. Concentration-response curves (CRCs) were derived directly from the primary screen, and both potency and efficacy values were used to identify compounds with robust bioactivity profiles. We screened the NIH Chemical Genomics Center (NCGC) Pharmaceutical Collection (NPC) and Mechanism Interrogation Plate (MIPE) small molecule collections of approved and investigational compounds against these cell lines; and measured metabolically active cells after 48 hours of compound treatment as a proxy for cell viability. […] Assay Submitter: Nathalia J. Martinez, National Center for Advancing Translational Sciences, National Institutes of Health, Rockville, MD, USA; email: natalia.martinez@nih.gov. Shen, M et al. Quantitative high-throughput phenotypic screening of pediatric cancer cell lines identifies multiple opportunities for drug repurposing. Oncotarget 2017 Dec 19;9(4):4758-4772. PMID 29435139.
The cells were obtained from University of North Carolina (UNC), Pediatric Preclinical Testing Program (PPT), and Coriell Institute (CI). qHTS cell viability assay: Cells were assayed in growth media at a density of 500-1,000 cells/well. Five microliters of cells were dispensed into 1,536-well, white, solid-bottom, TC-treated plates (Greiner Bio One) using a multidrop dispenser and incubated at 37 degrees C, 5% CO2, under a humidified atmosphere for 5 hours. Twenty-three nanoliters of compounds and controls (neutral control DMSO or positive control bortezomib at final concentration of 2.3 uM) were subsequently transferred by Kalypsys pintool. For primary screens, the MIPE collection was tested at 11-point dilutions (final concentrations range from 0.78 nM to 46 µM) and the NPC collection at 8-point dilutions (final concentrations range from 0.59 nM to 46 µM). Compounds tested in follow-up screens were assayed at 11-point dilutions. Cells were incubated for 48 hours, followed by addition of 3 uL of CellTiter-Glo (Promega). After a 15min incubation at room temperature, samples were analyzed for luminescence intensity using a ViewLux High-throughput CCD imager equipped with clear filters.
In general terms: qHTS replaces the single test concentration by a dilution series.
Take `CC(C)Oc1ccc2c(=O)c(-c3ccccc3)coc2c1`: the Potency entry was “inactive”. Next, `N=C(N)c1ccc2cc(OC(=O)c3ccc(N=C(N)N)cc3)ccc2c1`: “inactive”; `COc1cc(Nc2c(C#N)cnc3cc(OCCCN4CCN(C)CC4)c(OC)cc23)c(Cl)cc1Cl`: 10.6 µM (active) and 11.8 µM (active); `CCOC(=O)C1=C[C@@H](OC(CC)CC)[C@H](NC(C)=O)[C@@H](N)C1`: “inactive”.

For the compound `C[C@]12CCC(=O)C=C1CC[C@@H]1[C@H]2[C@@H](O)C[C@@]2(C)[C@H]1CC[C@]2(O)C(=O)CO`, the Potency was 18.7 µM (active). Next, `COCCCOc1ccnc(CS(=O)c2nc3ccccc3[nH]2)c1C` (stereo not given): “inactive”; `CC1(C)C(=O)N(CCN2CCC(C(=O)c3ccc(F)cc3)CC2)c2ccccc21`: “inactive”; `S=c1nc[nH]c2nc[nH]c12`: 1.33 µM (active). For `CC(C)C[C@H](NC(=O)[C@H](Cc1ccccc1)NC(=O)c1cnccn1)B(O)O`, the Potency is 0.0531 µM (active).

With `CCCCC(CC)COC(=O)C(C#N)=C(c1ccccc1)c1ccccc1` (stereo not given), the Potency entry is “inactive”. Next, `Clc1ccc(C(Cn2ccnc2)OCc2c(Cl)cccc2Cl)c(Cl)c1` (stereo not given): 21.1 µM (active) and 18.7 µM (active); `NNc1nncc2ccccc12`: “inactive”; `Cc1ccc(C(=O)c2cc(O)c(O)c([N+](=O)[O-])c2)cc1`: 11.8 µM (active). To `NC(=NCc1ccccc1)NC(=O)c1nc(Cl)c(N)nc1N` belongs 5.9 µM (active); to `COc1c2occc2cc2ccc(=O)oc12`, “inactive”. Next, `COC1=C(OC)C(=O)C(CCCCCCCCCCO)=C(C)C1=O`: 26.6 µM (active) and 23.5 µM (active); `Nc1cccc2c1CN(C1CCC(=O)NC1=O)C2=O` (stereo not given): “inactive”. Turning to `CCC[C@@H]1C[C@@H](C(=O)N[C@@H]([C@H]2O[C@H](SC)[C@H](O)[C@@H](O)[C@H]2O)[C@@H](C)O)N(C)C1`, the Potency result was “inactive”. On to `CCCCc1ccc2nc(NC(=O)OC)[nH]c2c1`, for which the Potency is 9.3 nM (active) and 21.1 nM (active). Next, `Cc1cc(C2CCCCC2)n(O)c(=O)c1`: 2.96 µM (active); `COc1ccc2cc([C@H](C)C(=O)O)ccc2c1`: “inactive”. To `COCCCN1CCC(NC(=O)c2cc(Cl)c(N)c3c2OCC3)CC1` belongs “inactive”. Next, `Oc1ccc2ccccc2c1SSc1c(O)ccc2ccccc12`: 18.7 µM (active); `Cc1cccc(-c2[nH]ncc2-c2ccc3ncccc3n2)n1`: “inactive”; `N=C(N=C(N)N)N1CCOCC1`: “inactive”. In the case of `COc1cc(C(C)=O)ccc1OCCCN1CCC(c2noc3cc(F)ccc23)CC1`, the Potency entry was “inactive”. `CC1=C(C(=O)O)N2C(=O)[C@@H](NC(=O)[C@H](N)C3=CCC=CC3)[C@H]2SC1`: the Potency result was “inactive”. Next, `O=C1c2ccccc2-c2n[nH]c3cccc1c23`: 1.87 µM (active); `NS(=O)(=O)c1cc(C(=O)O)c(NCc2ccco2)cc1Cl`: “inactive”; `CC(C)[N+]1(C)[C@@H]2CC[C@H]1CC(OC(=O)C(CO)c1ccccc1)C2` (stereo not given in full): 9.35 µM (active). To `C=CCc1cc(OC)c(O)c(C(=O)NCCO)c1` belongs “inactive”; to `Cc1nc(-c2ccc(OCC(C)C)c(C#N)c2)sc1C(=O)O`, “inactive”. To `Nc1ccn([C@@H]2O[C@H](CO)[C@@H](O)C2O)c(=O)n1` (stereo not given in full) belongs “inactive”; to `CC(=O)O[C@H]1C(=O)[C@@]2(C)C([C@H](OC(=O)c3ccccc3)[C@]3(O)C[C@H](OC(=O)[C@H](O)[C@@H](NC(=O)c4ccccc4)c4ccccc4)C(C)=C1C3(C)C)[C@]1(OC(C)=O)CO[C@@H]1C[C@@H]2O` (stereo not given in full), 0.001 µM (active). Consider `NC(=O)Cc1cccc(C(=O)c2ccccc2)c1N`, for which the Potency entry was “inactive”. Next, `c1cnc2cc3c(cc2n1)C1CNCC3C1`: “inactive”; `CN(C)c1ccc2nc3ccc(=[N+](C)C)cc-3sc2c1`: 9.35 µM (active) and 8.41 µM (active). To `Cc1ccc(Nc2nccc(N(C)c3ccc4c(C)n(C)nc4c3)n2)cc1S(N)(=O)=O` belongs “inactive”; to `Cc1cccc(C)c1OCC(=O)N[C@@H](Cc1ccccc1)[C@@H](O)C[C@H](Cc1ccccc1)NC(=O)[C@H](C(C)C)N1CCCNC1=O`, 23.5 µM (active). Consider `O=C(O)c1cn(-c2ccc(F)cc2)c2cc(N3CCNCC3)c(F)cc2c1=O`, for which the Potency entry was “inactive”.

The values are drawn from PubChem BioAssay (NCATS).
